Measured values reported in PubChem BioAssay.
Calls of active or inactive are those of the source.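 Rule for the calls, unless noted: active = NADPH fluorescence slope more negative than the mean of all samples by about 3 SD, 99.7% confidence; inactive = the rest.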

Experiments:
[1] = inhibitors of TNFa-induced NFkB p65 translocation, primary screen, imaging, HUVEC, MLSMR starter and 10KST1 sets (AID 438;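 active = inhibition above 20% together with a positive visual image hit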;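 note: compound added about 3h40 before a 20 min TNFalpha stimulation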;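 for inhibition: signal is the nuclear over cytoplasmic p65 intensity ratio per well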); conditions: HUVEC TNFa-induced p65 nuclear translocation; cell count: measured here: nuclei count (cytotoxicity indicator), at 2.08 µM; inhibition: at 2 µM, stronger effect = higher value, 0% TNFa-plus-vehicle, 100% no-TNFa wells
[2] = inhibitors of mutant huntingtin aggregation, primary screen, imaging, exon1htt(103Q)mCFP cells, high-content imaging (AID 483;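 active = visual image review flags a hit and inhibition of aggregation exceeds 20%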;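 note: compound exposure lasted 3 days before fixation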;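 for nuclei count: percent of the per-plate median nuclei count of sample wells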); conditions: exon1htt(103Q)mCFP cell line, aggregate imaging, at 2 µM; inhibition of aggregation: stronger effect = higher value; nuclei count: measured here: cell count, toxicity
[3] = inhibitors of E-selectin induction by TNFa, primary screen, imaging, HUVEC, immunofluorescence, MLSMR starter and 10KST1 sets (AID 487;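 active = visually confirmed hit in the image check and inhibition above 20%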;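 for inhibition: signal is fraction of cell area covered by stained E-selectin grains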;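 for nuclei count: 100% = median nuclei count of all wells on the same plate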); conditions: HUVEC TNFalpha-induced E-selectin immunofluorescence imaging, at 2 µM; inhibition: stronger effect = higher value; nuclei count: measured here: cell number, toxicity
[4] = biological target: Voltage-gated potassium channel subunit beta-2 (Rattus norvegicus) (UniProt P62483); experiment: KvBeta enzyme negative modulators, primary screen, biochemical, NADPH fluorescence (AID 622;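 active = fluorescence slope higher than the sample average by over 3 SD, cut at about -0.22 in these data, passing the limit was not always enough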;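 note: slope of raw intensity against log time taken from 70 to 1610 s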); conditions: recombinant KvBeta, 4-cyanobenzaldehyde reduction, at 10 µM, stronger effect = higher value
[5] = biological target: Voltage-gated potassium channel subunit beta-2 (Rattus norvegicus) (UniProt P62483); experiment: KvBeta positive modulators, primary screen, biochemical, NADPH fluorescence (AID 623); conditions: Recombinant KvBeta, NADPH fluorescence decrease slope, 10 min; at 10 µM; stronger effect = lower value;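 note: fluorescence intensity change per second fitted from 20 to 320 s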
[6] = biological target: Alpha-2C adrenergic receptor (Homo sapiens) (UniProt P18825); experiment: modulators of alpha2C/GIRK thallium flux, primary screen, cell-based, HEK293 alpha2C/GIRK1/2 (AID 624;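 active = fluorescence slope after compound addition differing from the mean of all screened samples at 99.7% confidence, in either direction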;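 note: slope of fluorescence ratio to pre-addition baseline per second over 15 to 24 s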); conditions: thallium flux BTC fluorescence, at 10 µM, actives lie on both sides
[7] = inhibitors of Sendai virus-induced IRF3 signaling, primary screen, TLR/RLR signaling modifier project, cell-based, Sendai virus stimulus, luciferase, 10K MLSCN set (AID 602276;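 active = inhibition at or above 50% at 10 µM; inactive = inhibition below 50%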;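 note: firefly luciferase from ISG56 promoter only with Renilla not read in this screen; 0% = Sendai virus plus DMSO and 100% = medium plus DMSO without virus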); conditions: HEK293 RL24 IRF3 luciferase reporter, at 10 µM, stronger effect = higher value
[8] = inhibitors of poly I:C-induced TLR3 signaling, primary screen, cell-based, poly I:C stimulus, luciferase, 10K MLSCN set (AID 602277;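 active = inhibition of the reporter signal at or above 50%; inactive = inhibition below 50%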); conditions: HEK293-TLR3 RL24 IRF3 luciferase reporter, at 10 µM, stronger effect = higher value

Voltage-gated potassium channel subunit beta-2 (Rattus norvegicus), sequence (P62483 whole entry, looked up): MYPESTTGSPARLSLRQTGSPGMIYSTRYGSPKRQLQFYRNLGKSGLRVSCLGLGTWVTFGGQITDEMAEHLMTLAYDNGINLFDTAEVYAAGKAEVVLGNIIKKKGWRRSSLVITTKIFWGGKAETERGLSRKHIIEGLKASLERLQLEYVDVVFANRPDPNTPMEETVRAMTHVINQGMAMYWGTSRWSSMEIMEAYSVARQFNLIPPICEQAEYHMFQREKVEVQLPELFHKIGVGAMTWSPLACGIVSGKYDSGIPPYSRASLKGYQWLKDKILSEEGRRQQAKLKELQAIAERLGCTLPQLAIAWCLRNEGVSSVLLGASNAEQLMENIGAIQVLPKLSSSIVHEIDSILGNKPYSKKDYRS
Alpha-2C adrenergic receptor (Homo sapiens), sequence (P18825 whole entry, looked up): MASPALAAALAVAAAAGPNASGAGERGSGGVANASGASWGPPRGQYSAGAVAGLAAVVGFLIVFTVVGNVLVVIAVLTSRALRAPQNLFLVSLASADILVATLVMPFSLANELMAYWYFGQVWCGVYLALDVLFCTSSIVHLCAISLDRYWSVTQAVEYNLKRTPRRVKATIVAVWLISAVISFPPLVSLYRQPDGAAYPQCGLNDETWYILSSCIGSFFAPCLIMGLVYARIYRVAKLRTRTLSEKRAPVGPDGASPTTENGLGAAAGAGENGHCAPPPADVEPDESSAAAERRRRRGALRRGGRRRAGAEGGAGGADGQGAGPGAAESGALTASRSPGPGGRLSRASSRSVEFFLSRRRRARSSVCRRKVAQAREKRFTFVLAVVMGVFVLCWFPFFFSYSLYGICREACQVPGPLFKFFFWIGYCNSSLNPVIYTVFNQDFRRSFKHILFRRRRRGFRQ

| SMILES | cell count [1] | inhibition [1] | inhibition of aggregation [2] | nuclei count [2] | inhibition [3] | nuclei count [3] | fluorescence slope [4] | NADPH fluorescence slope [5] | slope [6] | inhibition [7] | inhibition [8] |
| --- | --- | --- | --- | --- | --- | --- | --- | --- | --- | --- | --- |
| Cc1oc(-c2ccccc2F)nc1CS(=O)(=O)CC(=O)NCc1ccco1 | 753 | -1.1% (inactive) | 4.5% (inactive) | 102% | -29.4% (inactive) | 107% | -0.539 (inactive) | -1.9e-05 (inactive) | 0.00692 (inactive) | 0.0639% (inactive) | 22.5% (inactive) |
| CN(C)CCN1C(=O)c2oc3ccc(Cl)cc3c(=O)c2C1c1cccc(Br)c1 (stereo not drawn) | 229 | -8.1% (inactive) | 13.3% (inactive) | 83.3% | -36.3% (inactive) | 89.9% | -0.412 (inactive) | -1.4e-05 (inactive) | 0.00335 (inactive) | 17.2% (inactive) | 49.7% (inactive) |
| COCC(=O)Nc1c(C(=O)Nc2ccccc2OC)oc2ccccc12 | 602 | -5.9% (inactive) | 11.9% (inactive) | 99.1% | 2.5% (inactive) | 60.9% | -0.318 (inactive) | 1.2e-05 (inactive) | 0.00625 (inactive) | -4.76% (inactive) | 11.5% (inactive) |
| Nc1ccc(C(=O)OCCCc2nc3ccccc3[nH]2)cc1 | 366 | -2.2% (inactive) | 10.5% (inactive) | 95.7% | 9% (inactive) | 92.5% | -0.589 (inactive) | -5.8e-05 (inactive) | 0.00614 (inactive) | -17.1% (inactive) | -17.7% (inactive) |
| Cn1c(SCCN2CCCCC2)nnc1-c1ccccc1Br | 493 | 4.4% (inactive) | 1.1% (inactive) | 70.5% | -13.3% (inactive) | 98.3% | -0.509 (inactive) | -3.5e-05 (inactive) | 0.00556 (inactive) | 13.4% (inactive) | 13.7% (inactive) |
| O=C(Nc1ccccc1)N1CCC(c2ccccc2)C1 (stereo not drawn) | 331 | 23.5% (inactive) | 3% (inactive) | 101% | 13.1% (inactive) | 103% | -0.481 (inactive) | -9.5e-06 (inactive) | 0.00694 (inactive) | -49.3% (inactive) | -82.3% (inactive) |
| Cn1c(SCC(=O)N2CCOCC2)nnc1-c1cnccn1 | 656 | 1% (inactive) | -11.1% (inactive) | 122% | -36.3% (inactive) | 114% | -0.396 (inactive) | 8e-06 (inactive) | 0.00449 (inactive) | 3.04% (inactive) | 21.7% (inactive) |
| O=S1(=O)CC(N2CCOCC2)c2ccccc21 (stereo not drawn) | 644 | -0.2% (inactive) | 8.1% (inactive) | 95.1% | -26.3% (inactive) | 112% | -0.52 (inactive) | -1.6e-05 (inactive) | 0.00437 (inactive) | 7.8% (inactive) | 12.8% (inactive) |
| COC(=O)C1(C(F)(F)F)N=C2Sc3ccccc3N2C(N2CCOCC2)=N1 (stereo not drawn) | 760 | -8.1% (inactive) | 8.1% (inactive) | 76.2% | -62.6% (inactive) | 107% | -0.54 (inactive) | -4.9e-05 (inactive) | 0.00667 (inactive) | 11.6% (inactive) | 26.4% (inactive) |
| CC(=O)c1c(C)[nH]c(C(=O)Nc2c(C)n(C)n(-c3ccccc3)c2=O)c1C | 418 | 2% (inactive) | -7.3% (inactive) | 112% | -137% (inactive) | 111% | -0.493 (inactive) | -2.7e-05 (inactive) | 0.00389 (inactive) | 17.1% (inactive) | 21.5% (inactive) |
| CN(C)S(=O)(=O)Nc1ccc(Br)cc1F | 688 | -11.1% (inactive) | 9.4% (inactive) | 103% | -24.9% (inactive) | 100% | -0.439 (inactive) | -8.8e-06 (inactive) | 0.00541 (inactive) | 8.09% (inactive) | 15.9% (inactive) |
| CCc1ccc(CCC(=O)Nc2ccc(C)c(C)c2)o1 | 255 | 5.2% (inactive) | -4.6% (inactive) | 80.2% | -34.3% (inactive) | 99.6% | -0.4 (inactive) | -5.2e-05 (inactive) | 0.006 (inactive) | -22.6% (inactive) | -50% (inactive) |
| COC(=O)c1c(O)ccc(Oc2ccccc2)c1C(=O)OC | 667 | -5.3% (inactive) | 28.9% (inactive) | 71.8% | -17.9% (inactive) | 107% | -0.257 (inactive) | -2.9e-06 (inactive) | 0.0066 (inactive) | 15.3% (inactive) | 21.8% (inactive) |
| Cn1c2c(c(=O)n(C)c1=O)C(c1cccc(Br)c1)C1C(=O)c3ccccc3C1=N2 (stereo not drawn) | 720 | -5.8% (inactive) | 2.7% (inactive) | 110% | 3.3% (inactive) | 109% | -0.585 (inactive) | -6.2e-05 (inactive) | 0.00438 (inactive) | 8.12% (inactive) | 12.5% (inactive) |
| Cc1cccc2cc(CN(CCN3CCCC3)C(=O)NC3CCCCC3)c(=O)[nH]c12 | 641 | -7.5% (inactive) | -0.1% (inactive) | 84.8% | -7.3% (inactive) | 97% | -0.428 (inactive) | 1e-05 (inactive) | 0.00641 (inactive) | 12.6% (inactive) | 38.4% (inactive) |
| COc1ccccc1-c1nc2n(n1)C(c1cccs1)C(C(=O)Nc1cccnc1)=C(C)N2 (stereo not drawn) | 446 | 16.2% (inactive) | -15.2% (inactive) | 57.9% | 7.4% (inactive) | 98.9% | -0.587 (inactive) | -3.8e-05 (inactive) | 0.00515 (inactive) | -11.5% (inactive) | -7.18% (inactive) |
| Cc1ccc(-c2noc(CCC(=O)NC3CCCc4ccccc43)n2)cc1 (stereo not drawn) | 377 | -2% (inactive) | 5.2% (inactive) | 108% | -27.6% (inactive) | 85.8% | -0.411 (inactive) | -3.2e-05 (inactive) | 0.00255 (inactive) | 19.1% (inactive) | 18.8% (inactive) |
| CCCC(=O)Nc1cnc(NC(=O)c2cccc(F)c2)cc1C | 465 | 14.1% (inactive) | 6.6% (inactive) | 95.6% | 46% (inactive) | 103% | -0.563 (inactive) | 4e-05 (inactive) | 0.00559 (inactive) | -24.4% (inactive) | -162% (inactive) |
| CCOCCOc1nc2c(c(=O)n(C)c(=O)n2C)n1Cc1ccc(C)cc1 | 830 | 2.3% (inactive) | -33.5% (inactive) | 102% | -35.1% (inactive) | 114% | -0.46 (inactive) | 5.4e-05 (inactive) | 0.00568 (inactive) | -11.5% (inactive) | -21.6% (inactive) |
| OCCNCCCCOc1ccccc1F | 765 | -1.5% (inactive) | -2.5% (inactive) | 91.8% | 33.1% (inactive) | 91.1% | -0.387 (inactive) | 1.2e-05 (inactive) | 0.00574 (inactive) | -4.78% (inactive) | 2.08% (inactive) |
| CCn1cc(C2=NCC(C)O2)c2ccccc21 (stereo not drawn) | 487 | 5% (inactive) | -14% (inactive) | 83.2% | -128% (inactive) | 102% | -0.595 (inactive) | -9.7e-06 (inactive) | 0.00619 (inactive) | 12.7% (inactive) | 25.5% (inactive) |
| CCc1ccccc1OCCCCCNCCO | 459 | 3.9% (inactive) | 28.4% (inactive) | 87.2% | 53% (inactive) | 85.2% | -0.303 (inactive) | -1e-05 (inactive) | 0.00576 (inactive) | 10.8% (inactive) | 31.9% (inactive) |
| O=C(O)C1CC=CCC1C(=O)Nc1cc(Cl)ccc1Cl (stereo not drawn) | 389 | 4.2% (inactive) | -1.2% (inactive) | 98.5% | 5.3% (inactive) | 102% | -0.505 (inactive) | -2.3e-05 (inactive) | 0.00676 (inactive) | -11.2% (inactive) | 1.01% (inactive) |
| CCOC(=O)C(NC(=O)c1ccc(OC)cc1)(N1CCOCC1)C(F)(F)F (stereo not drawn) | 551 | -0.5% (inactive) | -14.5% (inactive) | 108% | 29.4% (inactive) | 88.9% | -0.59 (inactive) | -4.2e-05 (inactive) | 0.00726 (inactive) | -14.4% (inactive) | -22.3% (inactive) |
| CCC1CCCCN1CCCNC(=O)CC1Oc2ccc(C)cc2NC1=O (stereo not drawn) | 810 | -1.8% (inactive) | 13.7% (inactive) | 105% | -71% (inactive) | 107% | -0.499 (inactive) | -3.5e-05 (inactive) | 0.00565 (inactive) | 5.08% (inactive) | 29.6% (inactive) |
| O=C(CSc1nnc(Cc2cc(=O)[nH]c(=O)[nH]2)n1-c1ccccc1)NCC1CCCO1 (stereo not drawn) | 398 | 1.1% (inactive) | -3.9% (inactive) | 110% | 5.7% (inactive) | 102% | -0.373 (inactive) | 3.5e-05 (inactive) | 0.00598 (inactive) | 10.3% (inactive) | 21.2% (inactive) |
| O=C(/C=C1\NC2(CCCC2)Cc2ccccc21)N1CCOCC1 | 637 | -1.6% (inactive) | -19.3% (inactive) | 88.6% | -93.5% (inactive) | 134% | -0.534 (inactive) | -4.8e-05 (inactive) | 0.00501 (inactive) | 14.1% (inactive) | 16.1% (inactive) |
| O=C(CSc1nnc(COc2ccc(Cl)cc2)o1)N1CCN(c2ccccc2)CC1 | 359 | -0.5% (inactive) | -18.8% (inactive) | 98.2% | -83.8% (inactive) | 110% | -0.501 (inactive) | -3.2e-06 (inactive) | 0.00706 (inactive) | 5.53% (inactive) | -9% (inactive) |
